# Bioassay records from PubChem BioAssay.
# Compounds with a hit are over-represented: about 5.4% of the library has one in this group of screens.
# PP5 inh: PP5 (human) phosphatase inhibition | AID 1987 | inhibition, % at 6.7 µM | 320,000 tested, 0.18% active | purified PP5c, OMFP substrate fluorescence;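 active means inhibition above the campaign's mean inhibition across all tested compounds plus 3 SD, cut at about 9.5% in these data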;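 further: 0% = DMSO only and 100% = 100 µM cantharidin control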
# Target sequence (P53041 whole entry, looked up): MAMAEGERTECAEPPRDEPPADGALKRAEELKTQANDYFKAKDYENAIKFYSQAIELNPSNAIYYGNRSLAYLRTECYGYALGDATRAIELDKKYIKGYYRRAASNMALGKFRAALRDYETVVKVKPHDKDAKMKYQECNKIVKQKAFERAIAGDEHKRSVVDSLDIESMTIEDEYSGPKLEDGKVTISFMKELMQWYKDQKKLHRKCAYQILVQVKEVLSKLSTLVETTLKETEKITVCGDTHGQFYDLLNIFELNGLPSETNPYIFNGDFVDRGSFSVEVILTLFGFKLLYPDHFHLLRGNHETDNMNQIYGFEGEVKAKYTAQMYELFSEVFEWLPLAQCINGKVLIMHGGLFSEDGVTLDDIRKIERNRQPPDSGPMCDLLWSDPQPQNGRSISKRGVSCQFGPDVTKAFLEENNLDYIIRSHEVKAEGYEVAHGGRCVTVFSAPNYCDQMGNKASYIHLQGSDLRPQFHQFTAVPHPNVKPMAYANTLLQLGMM
# ALR inh: human ALR oxidase inhibition via reduced H2O2; AID 485317; inhibition, % (test concentration not listed); purified ALR, DTT oxidation, H2O2 HRP-luminol luminescence; 290,000 tested, 3.8% active; P55789;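 active means mean replicate inhibition above about 79%, with every replicate also reaching it, limit read from the data; inconclusive means only one of the two criteria met; inactive means mean below limit and not every replicate reaching it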
# PP1 counter: PP1-alpha (human) inhibition in PP5 counter-screen | 320,000 tested, 0.9% active | purified PP1alpha, OMFP fluorescence | inhibition, % at 6.7 µM | P62136;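 active means inhibition above the mean inhibition of all tested compounds plus 3 SD, computed separately for each screening campaign, cut at about 15% in these data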
# CSC inhib: blocks cancer stem cells; cancer stem cell-like cells viability, luminescence; inhibition, % at 7.5 µM; 300,000 tested, 1.1% active; AID 2717; in the data active means inhibition above about 75%; inconclusive means no clear call, values can overlap the other calls; tested in HMLE shEcad cells
# Calb FLC: C. albicans growth modulation with fluconazole. C. albicans CaCi-2 (fluconazole-resistant clinical isolate) + fluconazole, Alamar Blue growth, 48 h. growth inhibition, % (test concentration not listed). 300,000 tested, 0.57% active;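 active means growth inhibition above about 58% in most replicates, limit read from the data, passing the limit was not always enough; inconclusive means exactly half the replicates above a set limit; inactive means most replicates below a set limit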;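 further: all wells also contain fluconazole at 8 µg/ml as a sub-toxic cotreatment; 0% = median of DMSO wells and 100% = median of geldanamycin control wells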
# PP1 inh confirm: human PP1 phosphatase inhibition, confirmation. shares compounds with PP1 counter. purified PP1alpha, OMFP substrate fluorescence. inhibition, % at 6.7 µM. 1,900 tested, 52% active;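 active means mean PP1 inhibition above a set limit taken from the earlier primary screen, cut at about 15% in these data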
# PP5 counter: PP5 phosphatase inhibition, counter-screen for PP1 inhibitors | AID 2360 | inhibition, % at 6.7 µM | 1,900 tested, 4% active | purified PP5c, OMFP fluorescence | shares compounds with PP1 counter;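 active means mean PP5 inhibition over triplicate wells above about 9.5% taken from the earlier PP1 screen, limit read from the data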
# Active calls of the source: *; ? = inconclusive; nt = not tested or not shown.
SMILES,PP5 inh,ALR inh,PP1 counter,CSC inhib,Calb FLC,PP1 inh confirm,PP5 counter
CC(C)C(=O)NC(c1ccc(Cl)cc1Cl)c1ccc2cccnc2c1O (stereo not drawn),2,-2,27*,100*,6,20*,-3
CCCCN(CCCNC(=O)CN1C(=O)COc2ccccc21)c1ccccc1,3,65,2,nt,15,nt,nt
CN(CC(=O)Nc1ccccc1N1CCCC1)S(=O)(=O)c1ccc(F)cc1,1,45,74*,-12,-2,-20,-3
Nc1cccc2c(O)cccc12,0,-4,-2,1,-6,nt,nt
C=CCN1C(=O)C(CC(=O)O)SC1=Nc1ccc(C(=O)O)cc1 (stereo not drawn),0,-3,-1,1,15,nt,nt
COc1ccc(C2CC(c3ccc(Br)cc3)=NN2C(=O)CSC2=NCCS2)cc1 (stereo not drawn),2,33,20*,21,0,3,2
Cc1ccccc1NC(=O)COC(=O)/C=C/c1cn(-c2ccccc2)nc1-c1cccnc1,2,3,32*,1,-24,32*,-4
COCc1c(C(=O)OC)nnn1-c1ccccc1,2,-3,2,-3,3,nt,nt
C/C(=N\NC(=O)CCc1ccccc1)C1C(=O)c2ccccc2C1=O,-2,nt,0,8,?,nt,nt
O=C(CCCN1C(=O)/C(=C/c2ccccc2)SC1=S)Nc1ccc(C(=O)O)c(O)c1,5,4,8,1,-3,nt,nt
CCCC(=O)NC(c1ccccc1Cl)c1ccc2cccnc2c1O (stereo not drawn),4,2,20*,109*,83*,10,-3
O=C(CN1CCCCC1)N1CCN(c2ccccc2)CC1,-1,37,0,3,4,nt,nt
CC(C)Oc1ccc(CNC(=O)c2ccc3c(c2)N(C)CCS3)cc1,0,12,1,14,-3,nt,nt
NC(=O)c1nc(-c2ccccc2)c(-c2ccccc2)[nH]c1=O,0,-15,20*,1,-4,16*,-4
CC(=O)Oc1ccc2c(=O)c(Oc3ccccc3[N+](=O)[O-])coc2c1,1,17,56*,-5,-6,0,1
C#CCOCCOCCOCCNc1nc(N2CCN(C(=O)CCCCCCCCCCNC(=O)[C@H](CCCCN)n3cc(C[C@@H](C)CC)nn3)CC2)nc(N2CCN(C(=O)CCCCCCCCCCNC(=O)[C@@H]([C@H](C)O)n3cc(C)nn3)CC2)n1,5,-21,61*,19,nt,47*,4
CCOC(=O)/C(=C\c1ccc([N+](=O)[O-])o1)NC(=O)c1ccccc1,4,-24,-3,0,68,nt,nt
Cc1nn(CC(=O)Nc2ccc3c(c2)nc2n3CCN(C3CCCCC3)C2)c(=O)c2ccccc12,3,-12,20*,-6,7,6,0
CCN1CCN(c2ccc(NC(=O)c3cccc4ncccc34)cc2)CC1,0,-1,-3,1,2,nt,nt
CCN(CC(=O)Nc1c(F)cccc1F)C(=O)/C=C/c1ccc2ccccc2n1,-2,13,22*,-10,6,4,-4
CCOC(=O)Cc1nnc(NC(=O)C(CC)Sc2nnc3c4ccccc4n(C)c3n2)s1 (stereo not drawn),0,-4,4,-7,1,nt,nt
CCC(C)(C)c1ccc(OCCCC[n+]2ccc(C)cc2)c(C(C)(C)CC)c1,2,45,21*,106*,94*,-6,0
COc1ccc(N=Nc2ccc(O)c3ncccc23)cc1,2,nt,27*,151*,3,26*,-2
C#CCOCCOCCOCCNc1nc(N2CCN(C(=O)CCCCCCCCCCNC(=O)[C@H](CCCCN)n3cc(CCO)nn3)CC2)nc(N2CCN(C(=O)CCCCCCCCCCNC(=O)[C@H](CCCCN)n3cc(C[C@@H](C)CC)nn3)CC2)n1,5,-46,41*,95*,nt,13,0
COc1cccc(/C=C/c2ccc3cccc(O)c3n2)c1,0,-13,19*,41,3,19*,-1
SMILES,PP5 inh,ALR inh,PP1 counter,CSC inhib,Calb FLC,PP1 inh confirm,PP5 counter
CCn1c(SCC(=O)Nc2cc(C)on2)nc2sc3c(c2c1=O)CCCC3,5,-28,23*,-1,12,28*,-2
CCOc1ccc(NCc2nnc(SCc3ccc(Cl)cc3)n2-c2ccccc2)cc1,3,-10,18*,-7,-6,1,3
O=C(CCc1ccccc1)N1CCN(c2ccccc2F)CC1,1,3,3,1,5,nt,nt
NC(=O)CC(NC(=O)Cc1ccc(Br)cc1)c1ccc(NCCOc2ccccc2)c([N+](=O)[O-])c1 (stereo not drawn),1,-2,20*,3,-18,26*,-4
CCCC(=O)Nc1ccc(C(=O)NNC(=S)NC(=O)c2cccs2)cc1,3,14,-1,20,-6,nt,nt
COc1ccc([C@H]2/C=C\CN(C(=O)CC(C)(C)C)[C@@H](C)C(=O)N2Cc2ccc(F)cc2)cc1,2,0,3,-7,-4,nt,nt
CCOc1ccc(S(=O)(=O)N(CC(=O)N/N=C/c2ccc(-c3ccc([N+](=O)[O-])cc3)o2)c2ccccc2)cc1,2,-2,33*,57,24,35*,0
O=C(N/N=C/c1cccc(F)c1)c1cc(-c2ccco2)nc2ccccc12,-4,4,31*,21,3,11,-2
O=C(Oc1ccc(/C=N/Nc2ccccc2)cc1)c1ccccc1,2,4,21*,21,-25,8,-3
Cc1ccc(-n2c(=O)cc(NCc3cccnc3)[nH]c2=O)cc1,2,0,25*,-8,0,-4,-5
CN1CCN(c2nc3ccccc3nc2C(C#N)S(=O)(=O)c2ccccc2)CC1 (stereo not drawn),-3,-4,-4,-18,-1,nt,nt
CCN(CC)CCOC(=O)c1ccc(N/C=C(/C#N)c2nc(-c3cccc(OC)c3)cs2)cc1,1,6,54*,15,10,9,-2
Cc1ccc(-c2nc3cnccn3c2Nc2ccc3c(c2)OCO3)cc1,2,nt,4,7,-2,nt,nt
CC(C)(C)S(=O)(=O)c1cnc2c(-c3ccsc3)cnn2c1N,3,nt,-2,-11,-5,nt,nt
O=C1COc2ccc(C(=O)COC(=O)CCc3ccc(S(=O)(=O)N4CCOCC4)cc3)cc2N1,1,-4,-3,2,-8,nt,nt
Cc1ccc(NC(=O)C2C3CCC(O3)C2C(=O)O)c(Br)c1 (stereo not drawn),73*,-6,67*,0,-5,20*,28*
CCC(=O)NC(=S)NNC(=O)c1ccc(OC)cc1,0,59,-1,20,-6,nt,nt
